Measured values: the supplement of paper PMC8728848
Shown is part of a subset that was picked to be rich in the strongest signals.

Experiments:
Assay in all cases: glycan array binding signal (z-score within array); higher = stronger binding
Settings in all cases: glycan notation: IUPAC condensed, linker removed
Fuc(a1-2)Gal = target: Fuc(a1-2)Gal
Summary of the method: (§1)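 Glycan array binding is given as a within-array Z-score, which can be read as non-binding when negative. The arrays, 3228 of them, came from the Consortium for Functional Glycomics database and were retained only where the protein sequence was available. Z-scores were averaged across arrays of the same protein sequence at different concentrations or buffers and across linkers.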

[1] = target: Fuc(a1-2)Gal(b1-3)GlcNAc(b1-2)Man(a1-3)[Fuc(a1-2)Gal(b1-3)GlcNAc(b1-2)Man(a1-6)]Man(b1-4)GlcNAc(b1-4)GlcNAc
Summary of the method: as §1

[2] = target: Fuc(a1-2)Gal(b1-3)[Fuc(a1-4)]GlcNAc(b1-2)Man(a1-3)[Fuc(a1-2)Gal(b1-3)[Fuc(a1-4)]GlcNAc(b1-2)Man(a1-6)]Man(b1-4)GlcNAc(b1-4)[Fuc(a1-6)]GlcNAc(b1-4)[Fuc(a1-6)]GlcNAc
Summary of the method: as §1

[3] = target: Fuc(a1-2)Gal(b1-4)[Fuc(a1-3)]GlcNAc(b1-2)[Fuc(a1-2)Gal(b1-4)[Fuc(a1-3)]GlcNAc(b1-4)]Man(a1-3)[Fuc(a1-2)Gal(b1-4)[Fuc(a1-3)]GlcNAc(b1-2)Man(a1-6)]Man(b1-4)GlcNAc(b1-4)GlcNAc
Summary of the method: as §1

[4] = target: Fuc(a1-2)Gal(b1-4)[Fuc(a1-3)]GlcNAc(b1-3)Gal(b1-4)[Fuc(a1-3)]GlcNAc(b1-3)Gal(b1-4)[Fuc(a1-3)]GlcNAc
Summary of the method: as §1

Fuc(a1-2)Gal6S(b1-4)Glc = target: Fuc(a1-2)Gal6S(b1-4)Glc
Summary of the method: as §1

[5] = target: Fuc(a1-2)[Gal(a1-3)]Gal(b1-3)GlcNAc(b1-2)Man(a1-3)[Fuc(a1-2)[Gal(a1-3)]Gal(b1-3)GlcNAc(b1-2)Man(a1-6)]Man(b1-4)GlcNAc(b1-4)[Fuc(a1-6)]GlcNAc
Summary of the method: as §1

[6] = target: Fuc(a1-2)[Gal(a1-3)]Gal(b1-4)GlcNAc
Summary of the method: as §1

[7] = target: Fuc(a1-2)[Gal(a1-3)]Gal(b1-4)GlcNAc(b1-2)Man
Summary of the method: as §1

[8] = target: Fuc(a1-2)[GalNAc(a1-3)]Gal(b1-4)GlcNAc(b1-2)Man
Summary of the method: as §1

[9] = target: Fuc(a1-2)[GalNAc(a1-3)]Gal(b1-4)GlcNAc(b1-3)GalNAc
Summary of the method: as §1

[10] = target: Fuc(a1-3)[Gal(b1-4)]GlcNAc(b1-6)[Gal(b1-3)GlcNAc(b1-3)]Gal(b1-4)Glc
Summary of the method: as §1

[11] = target: Fuc(a1-3)[Gal3S(b1-4)]GlcNAc
Summary of the method: as §1

Gal(a1-4)Gal(b1-4)Glc = target: Gal(a1-4)Gal(b1-4)Glc
Summary of the method: as §1

Gal(b1-3)GlcNAc = target: Gal(b1-3)GlcNAc
Summary of the method: as §1

[12] = target: Gal(b1-3)GlcNAc(a1-6)Gal(b1-4)GlcNAc
Summary of the method: as §1

[13] = target: Gal(b1-3)GlcNAc(b1-2)Man(a1-3)[Gal(b1-3)GlcNAc(b1-2)Man(a1-6)]Man(b1-4)GlcNAc(b1-4)GlcNAc
Summary of the method: as §1

[14] = target: Gal(b1-3)GlcNAc(b1-2)Man(a1-3)[Gal(b1-3)GlcNAc(b1-2)Man(a1-6)]Man(b1-4)GlcNAc(b1-4)[Fuc(a1-6)]GlcNAc
Summary of the method: as §1

[15] = target: Gal(b1-3)GlcNAc(b1-3)Gal(b1-3)GlcNAc
Summary of the method: as §1

[16] = target: Gal(b1-3)GlcNAc(b1-3)Gal(b1-4)GlcNAc
Summary of the method: as §1

[17] = target: Gal(b1-3)GlcNAc(b1-3)Gal(b1-4)GlcNAc(b1-2)[Gal(b1-3)GlcNAc(b1-3)Gal(b1-4)GlcNAc(b1-6)]Man(a1-6)[Gal(b1-3)GlcNAc(b1-3)Gal(b1-4)GlcNAc(b1-2)Man(a1-3)]Man(b1-4)GlcNAc(b1-4)[Fuc(a1-6)]GlcNAc
Summary of the method: as §1

[18] = target: Gal(b1-3)GlcNAc(b1-3)Gal(b1-4)GlcNAc(b1-3)Gal(b1-4)GlcNAc(b1-2)[Gal(b1-3)GlcNAc(b1-3)Gal(b1-4)GlcNAc(b1-3)Gal(b1-4)GlcNAc(b1-6)]Man(a1-6)[Gal(b1-3)GlcNAc(b1-3)Gal(b1-4)GlcNAc(b1-3)Gal(b1-4)GlcNAc(b1-2)Man(a1-3)]Man(b1-4)GlcNAc(b1-4)[Fuc(a1-6)]GlcNAc
Summary of the method: as §1

[19] = target: Gal(b1-3)[Fuc(a1-4)]GlcNAc(b1-3)Gal(b1-4)[Fuc(a1-3)]GlcNAc
Summary of the method: as §1

[20] = target: Gal(b1-3)[Neu5Ac(b2-6)]GalNAc
Summary of the method: as §1

[21] = target: Gal(b1-4)GlcNAc(b1-3)Gal(b1-4)GlcNAc
Summary of the method: as §1

[22] = target: Gal(b1-4)GlcNAc(b1-3)Gal(b1-4)GlcNAc(b1-2)Man(a1-3)[Gal(b1-4)GlcNAc(b1-3)Gal(b1-4)GlcNAc(b1-2)Man(a1-6)]Man(b1-4)GlcNAc(b1-4)[Fuc(a1-6)]GlcNAc
Summary of the method: as §1

[23] = target: Gal(b1-4)GlcNAc(b1-3)Gal(b1-4)GlcNAc(b1-3)Gal(b1-4)GlcNAc(b1-3)Gal(b1-4)GlcNAc(b1-2)Man(a1-3)[Gal(b1-4)GlcNAc(b1-3)Gal(b1-4)GlcNAc(b1-3)Gal(b1-4)GlcNAc(b1-3)Gal(b1-4)GlcNAc(b1-2)Man(a1-6)]Man(b1-4)GlcNAc(b1-4)GlcNAc
Summary of the method: as §1

[24] = target: Gal(b1-4)GlcNAc(b1-3)Gal(b1-4)GlcNAc(b1-3)Gal(b1-4)GlcNAc(b1-3)Gal(b1-4)GlcNAc(b1-2)Man(a1-3)[Gal(b1-4)GlcNAc(b1-3)Gal(b1-4)GlcNAc(b1-3)Gal(b1-4)GlcNAc(b1-3)Gal(b1-4)GlcNAc(b1-2)Man(a1-6)]Man(b1-4)GlcNAc(b1-4)[Fuc(a1-6)]GlcNAc
Summary of the method: as §1

[25] = target: Gal(b1-4)GlcNAc(b1-3)Gal(b1-4)GlcNAc(b1-3)Gal(b1-4)GlcNAc(b1-3)Gal(b1-4)GlcNAc(b1-2)[Gal(b1-4)GlcNAc(b1-3)Gal(b1-4)GlcNAc(b1-3)Gal(b1-4)GlcNAc(b1-3)Gal(b1-4)GlcNAc(b1-6)]Man(a1-6)[Gal(b1-4)GlcNAc(b1-3)Gal(b1-4)GlcNAc(b1-3)Gal(b1-4)GlcNAc(b1-3)Gal(b1-4)GlcNAc(b1-2)Man(a1-3)]Man(b1-4)GlcNAc(b1-4)[Fuc(a1-6)]GlcNAc
Summary of the method: as §1

[26] = target: Gal(b1-4)GlcNAc(b1-3)Gal(b1-4)GlcNAc(b1-3)Gal(b1-4)GlcNAc(b1-3)Gal(b1-4)GlcNAc(b1-3)Gal(b1-4)GlcNAc(b1-2)[Gal(b1-4)GlcNAc(b1-3)Gal(b1-4)GlcNAc(b1-3)Gal(b1-4)GlcNAc(b1-3)Gal(b1-4)GlcNAc(b1-3)Gal(b1-4)GlcNAc(b1-6)]Man(a1-6)[Gal(b1-4)GlcNAc(b1-3)Gal(b1-4)GlcNAc(b1-3)Gal(b1-4)GlcNAc(b1-3)Gal(b1-4)GlcNAc(b1-3)Gal(b1-4)GlcNAc(b1-2)Man(a1-3)]Man(b1-4)GlcNAc(b1-4)[Fuc(a1-6)]GlcNAc
Summary of the method: as §1

Gal(b1-4)GlcNAc6P = target: Gal(b1-4)GlcNAc6P
Summary of the method: as §1

Gal6S(b1-4)GlcNAc6S = target: Gal6S(b1-4)GlcNAc6S
Summary of the method: as §1

Glc(b1-6)Glc = target: Glc(b1-6)Glc
Summary of the method: as §1

[27] = target: GlcA3S(b1-3)Gal(b1-4)GlcNAc(b1-2)Man
Summary of the method: as §1

[28] = target: GlcNAc(a1-4)Gal(b1-4)GlcNAc(b1-3)Gal(b1-4)GlcNAc(b1-3)Gal(b1-4)GlcNAc
Summary of the method: as §1

[29] = target: GlcNAc(b1-3)Gal(b1-4)GlcNAc
Summary of the method: as §1

[30] = target: GlcNAc(b1-4)Gal(b1-4)GlcNAc
Summary of the method: as §1

Kdn(a2-6)Gal(b1-4)GlcNAc = target: Kdn(a2-6)Gal(b1-4)GlcNAc
Summary of the method: as §1

[31] = target: Man(a1-2)Man(a1-2)Man(a1-3)Man
Summary of the method: as §1

[32] = target: Neu5Ac(a2-3)Gal(b1-3)GlcNAc(b1-3)Gal(b1-4)GlcNAc
Summary of the method: as §1

[33] = target: Neu5Ac(a2-3)Gal(b1-4)GlcNAc
Summary of the method: as §1

[34] = target: Neu5Ac(a2-3)Gal(b1-4)[Fuc(a1-3)]GlcNAc(b1-6)[Gal(b1-3)]GalNAc
Summary of the method: as §1

Neu5Ac(a2-6)GalNAc = target: Neu5Ac(a2-6)GalNAc
Summary of the method: as §1

Neu5Ac(a2-8)Neu5Ac = target: Neu5Ac(a2-8)Neu5Ac
Summary of the method: as §1

[35] = target: Neu5Ac(a2-8)Neu5Ac(a2-8)Neu5Ac
Summary of the method: as §1

Neu5Ac(b2-6)GalNAc = target: Neu5Ac(b2-6)GalNAc
Summary of the method: as §1

[36] = target: Neu5Gc(a2-3)Gal(b1-3)[Fuc(a1-4)]GlcNAc
Summary of the method: as §1

[37] = target: Neu5Gc(a2-8)Neu5Ac(a2-3)Gal(b1-4)GlcNAc
Summary of the method: as §1

B1: SGC, Q9M345 (protein)
chain: QNLNFTYNGFHPPLTDISLQGLATVTPNGLLKLTNTSVQKTGHAFCTERIRFKDSQNGNVSSFSTTFVFAIHSQIPTLSGHGIAFVVAPTLGLPFALPSQYIGLFNISNNGNDTNHIFAVEFDTIQSSEFGDPNDNHVGIDLNGLRSANYSTAGYRDDHDKFQNLSLISRKRIQVWIDYDNRSHRIDVTVAPFDSDKPRKPLVSYVRDLSSILLEDMYVGFSSATGSVLSEHFLVGWSFRLNGEAPMLSLSKLPKLPRFEPRRIS
Fuc(a1-2)Gal
  glycan array binding signal (z-score): -0.354
[1]
  glycan array binding signal (z-score): 3.64
[2]
  glycan array binding signal (z-score): -0.292
[3]
  glycan array binding signal (z-score): -0.12
[4]
  glycan array binding signal (z-score): -0.332
Fuc(a1-2)Gal6S(b1-4)Glc
  glycan array binding signal (z-score): -0.377
[5]
  glycan array binding signal (z-score): -0.4
[6]
  glycan array binding signal (z-score): -0.374
[7]
  glycan array binding signal (z-score): -0.352
[8]
  glycan array binding signal (z-score): -0.4
[9]
  glycan array binding signal (z-score): -0.344
[10]
  glycan array binding signal (z-score): -0.291
[11]
  glycan array binding signal (z-score): -0.299
Gal(a1-4)Gal(b1-4)Glc
  glycan array binding signal (z-score): -0.292
Gal(b1-3)GlcNAc
  glycan array binding signal (z-score): -0.208
[12]
  glycan array binding signal (z-score): 0.154
[13]
  glycan array binding signal (z-score): 3.77
[14]
  glycan array binding signal (z-score): 6.74
[15]
  glycan array binding signal (z-score): 0.723
[16]
  glycan array binding signal (z-score): -0.434
[17]
  glycan array binding signal (z-score): 5.28
[18]
  glycan array binding signal (z-score): 4.72
[19]
  glycan array binding signal (z-score): -0.357
[20]
  glycan array binding signal (z-score): -0.305
[21]
  glycan array binding signal (z-score): -0.296
[22]
  glycan array binding signal (z-score): 4.81
[23]
  glycan array binding signal (z-score): 4.57
[24]
  glycan array binding signal (z-score): 5.27
[25]
  glycan array binding signal (z-score): 8.45
[26]
  glycan array binding signal (z-score): 5.39
Gal(b1-4)GlcNAc6P
  glycan array binding signal (z-score): -0.448
Gal6S(b1-4)GlcNAc6S
  glycan array binding signal (z-score): 0.254
Glc(b1-6)Glc
  glycan array binding signal (z-score): -0.344
[27]
  glycan array binding signal (z-score): -0.501
[28]
  glycan array binding signal (z-score): -0.351
[29]
  glycan array binding signal (z-score): -0.367
[30]
  glycan array binding signal (z-score): -0.349
Kdn(a2-6)Gal(b1-4)GlcNAc
  glycan array binding signal (z-score): -0.393
[31]
  glycan array binding signal (z-score): -0.36
[32]
  glycan array binding signal (z-score): -0.413
[33]
  glycan array binding signal (z-score): -0.311
[34]
  glycan array binding signal (z-score): 8.35
Neu5Ac(a2-6)GalNAc
  glycan array binding signal (z-score): -0.34
Neu5Ac(a2-8)Neu5Ac
  glycan array binding signal (z-score): -0.356
[35]
  glycan array binding signal (z-score): -0.347
Neu5Ac(b2-6)GalNAc
  glycan array binding signal (z-score): -0.286
[36]
  glycan array binding signal (z-score): -0.349
[37]
  glycan array binding signal (z-score): -0.365
